M1 antag = human M1 muscarinic receptor antagonists, primary screen, CHO-K1 cells, Fluo-8 calcium fluorescence, 1536-well; Muscarinic acetylcholine receptor M1 (Homo sapiens), P11229; CHO-K1 hM1, ACh EC80 antagonist; inhibition, % at 3 µM; actives 1.3% (n = 360,000); AID 588852, 2011;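 active = percent inhibition above its own plate's cutoff, namely the mean of that plate's compound wells plus 3 SD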;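 note: peak over basal fluorescence ratio during 140 s after agonist addition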
Target sequence (P11229 whole entry, looked up): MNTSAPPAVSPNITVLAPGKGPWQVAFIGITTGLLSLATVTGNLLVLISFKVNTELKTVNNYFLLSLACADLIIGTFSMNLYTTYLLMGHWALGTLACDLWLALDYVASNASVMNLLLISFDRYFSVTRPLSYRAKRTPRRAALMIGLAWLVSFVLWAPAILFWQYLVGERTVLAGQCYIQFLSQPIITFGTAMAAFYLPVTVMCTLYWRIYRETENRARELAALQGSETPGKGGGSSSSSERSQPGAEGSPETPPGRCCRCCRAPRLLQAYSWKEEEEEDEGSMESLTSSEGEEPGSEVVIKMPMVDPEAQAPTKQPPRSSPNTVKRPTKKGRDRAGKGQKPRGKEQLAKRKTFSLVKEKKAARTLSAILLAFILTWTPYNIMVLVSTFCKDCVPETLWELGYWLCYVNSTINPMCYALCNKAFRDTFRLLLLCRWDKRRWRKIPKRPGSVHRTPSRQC
CHO-K1 Ca ag = counter-screen for M1 agonists: effect in parental CHO-K1 cells; Fluo-8 calcium fluorescence; scaled to maximal ATP response, vehicle zero; activation, % at 3 µM; actives 0.48% (n = 360,000); in the data active = activation above about 15%;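 note: untransfected CHO-K1 host cells lacking M1 receptor as counterscreen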
CHRM1 agonist = human M1 muscarinic receptor agonists, primary screen, Fluo-8 calcium fluorescence, CHO-K1 cells, HTS; CHO-K1 hM1, agonist mode; 0% DMSO, 100% acetylcholine EC100; activation, % at 3 µM; actives 0.33% (n = 360,000); AID 588814, 2011;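 active = activation above the run's mean compound activation plus 3 SD, cut at about 16% in these data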;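 note: peak over basal fluorescence ratio within a 140 s kinetic read after compound addition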
CHRM1 PAM = human M1 muscarinic receptor positive allosteric modulators, primary screen, CHO-K1 cells, Fluo-8 calcium fluorescence, 1536-well. AID 588819, 2011. actives 0.088% (n = 360,000). activation, % at 3 µM. Muscarinic acetylcholine receptor M1 (Homo sapiens), P11229. CHO-K1 hM1, ACh EC20; 0% = ACh EC20, 100% = maximal ACh; in the data active = activation above about 19%, passing the limit was not always enough
M1 PAM parental = nonselective calcium activators in parental CHO-K1 cells, primary screen, counter-screen for M1 PAM project, cell-based, Fluo-8 calcium fluorescence, full deck, 1536-well. activation, % at 3 µM. ATP EC20; 0% at ATP EC20, 100% at ATP max. AID 602247, 2012. actives 0.02% (n = 360,000);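 active = activation above the run cutoff, the mean activation of all test compounds plus 3 SD, cut at about 40% in these data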;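 note: peak over basal fluorescence ratio in a 140 s read after ATP addition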
CHO-K1 Ca antag = counter-screen for M1 antagonists: effect in parental CHO-K1 cells; AID 602250; ATP-induced calcium, Fluo-8 fluorescence; actives 0.6% (n = 360,000); inhibition, % at 3 µM;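 active = inhibition above a per-plate cutoff, the plate's mean sample inhibition plus 3 SD, cut at about 24% in these data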
Each line names hits and unclear results; the compound was inactive in the other large screens; ! = repeats disagree. A selection: hits, their analogues and other compounds. The true share with any hit is near 2.3%.

Cc1oc(-c2ccccc2F)nc1CS(=O)(=O)CC(=O)NC1CCCC(C)C1C (centres undefined)	none
Cc1nn(C)c(C)c1CN(C)S(=O)(=O)c1ccc2ccccc2c1	M1 antag 23.9, CHO-K1 Ca antag 24.9
COc1ccc(C(CNC(=O)Cc2ccccc2Cl)N2CCCCC2)cc1 (centres undefined)	M1 antag 38
CC1=C(C(=O)OC2CCCCCC2)C(c2ccc(C)o2)C2=C(CCCC2=O)N1 (centres undefined)	none
COc1cccc(N(C(=O)c2cccs2)c2nc3ccccc3s2)c1	CHO-K1 Ca antag 26
NCC/C=C1/c2ccccc2CSc2ccccc21	M1 antag 69
CCN(c1ccccc1)S(=O)(=O)c1cc(C(=O)Nc2ccc(F)c(F)c2)ccc1F	M1 antag 33
Nc1cc(=O)[nH]c(SCc2ccc(Cl)cc2Cl)n1	CHO-K1 Ca ag 15
CC(C)CCN1CCN(Cc2cc3ccccc3[nH]2)CC1CCO (centres undefined)	CHO-K1 Ca ag 16
O=C(NC(=S)N1CCOCC1)c1cn(-c2ccccc2)nc1-c1ccc(F)cc1	none
CCn1c2ccccc2c2nc3cc(C(=O)O)ccc3nc21	CHO-K1 Ca antag 24
CCN(CC)CCCn1c(C)cc2c(c1=O)C(c1cc(OC)c(OC)cc1OC)C(C#N)=C(N)O2 (centres undefined)	none
CC(C)(C)OC(=O)CNC(=O)c1nc[nH]c1C(=O)NCc1ccccc1	none
OC(c1ccccc1)(c1nc(-c2cc(F)cc(F)c2)cs1)C(F)(F)F (centres undefined)	none
C[N+]1(CCCOC(=O)C2(c3ccccc3)CCCC2)CCOCC1	M1 antag 100
COc1ccccc1N(C)S(=O)(=O)c1ccc(C(=O)Nc2ccc(C(N)=O)cc2)cc1	none
COc1c(Cl)cnn(-c2ccccc2)c1=O	none
Nc1c(C(=O)Nc2cccc(F)c2)nnn1-c1ccc2c(c1)OCCO2	none
CCN(CC)c1ccc(N)cc1	none
CCN(CC(=O)Nc1c(F)cccc1F)C(=O)CSc1nnc(-c2ccco2)n1CC	none
CC(C)(C)NC(=O)CN(Cc1cccs1)C(=O)CCN1CCc2ccccc21	none
Cc1c(OCc2ccccc2)cccc1OCc1ccccc1	none
CCOc1cc(CNCCc2ccc(S(N)(=O)=O)cc2)cc(Cl)c1OCc1ccccc1	CHO-K1 Ca ag 21
COc1ccc(CN(C)C(=O)c2cc(-c3ccc(OC)c(OC)c3)nc3ccccc23)c(OC)c1	M1 antag 29
CC1CCCC(C)N1CC(O)COc1ccc(Cl)cc1 (centres undefined)	none
Clc1ccc(-c2nc3ccc(Br)cn3c2Cc2cccc(Cl)c2)cc1	none
C[C@@]12C(=O)Nc3cc(F)ccc3C(=O)N1[C@H]1c3ccccc3OC[C@@H]1[C@@H]2c1ccccc1	M1 antag 75.2
CC(=O)NC(=S)Nc1ccc(NC(=S)NC(=O)/C=C/c2ccco2)cc1	CHRM1 agonist 25
